Assay results: PubChem BioAssay (NCI)
The panel holds about 83,000 compounds, 20% with a hit somewhere; the sample as a whole holds those more often.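 How to read the values: 0–100, growth inhibition (40 = 60% inhibited); 0, no net growth; -100 to 0, cell death (-40 = 40% of starting cells died; -100 = all dead).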 A number with no mark means an inactive call. Activity calls are given as the source filed them. Rule for the calls: active = growth percent below 10; inactive = the rest.

Legend:
Experiment in all cases: NCI-60 one-dose screen, 48 h (100 = growth as untreated, 0 = no growth, -100 = all killed)
Conditions in all cases: 10 µM unless noted
HCT-15 colon = system: HCT-15 colon
HT29 colon = system: HT29 colon
SNB-75 CNS = system: SNB-75 CNS
SNB-19 CNS = system: SNB-19 CNS
U251 CNS = system: U251 CNS
PC-3 prostate = system: PC-3 prostate
UACC-62 melanoma = system: UACC-62 melanoma
LOX IMVI melanoma = system: LOX IMVI melanoma
SK-MEL-28 melanoma = system: SK-MEL-28 melanoma

SMILES | growth (HCT-15 colon) | growth (HT29 colon) | growth (SNB-75 CNS) | growth (SNB-19 CNS) [%] | growth (U251 CNS) | growth (PC-3 prostate) | growth (UACC-62 melanoma) | growth (LOX IMVI melanoma) | growth (SK-MEL-28 melanoma)
O=C1OC(c2ccccc2)C(O)=C1c1ccccc1 (configuration not stated) | 108% | 111% | 102% | 105 | 100% | 99.1% | 104% | 113% | 120%
CCOC(=O)C(C)(C#N)C1C=CCCC1 (configuration not stated) | 91.3% | 94.7% | 78.3% | 87.9 | 106% | 94.2% | 97.7% | 96.1% | 96.2%
O=C(CN1CCCCC1)Nc1ccc2oc(=O)ccc2c1 | 104% | 104% | 95.6% | 98.4 | 102% | 86.8% | 97.7% | 96.6% | 121%
CSc1ccc(-c2ccccc(=O)c2O)cc1 | 26.9% | 25.7% | 34.6% | 17.5 | 9.54% (active) | 30.9% | -23% (active) | 9.8% (active) | 26.9%
N#CN1CCC[C@H]1C(=O)N1CCc2c(-c3[nH]nc4ncccc34)cccc21 | 7.65% (active) | -53.9% (active) | -16% (active) | 17.1 | -27.6% (active) | 21.6% | 7.64% (active) | 4.55% (active) | 24.6%
CCN1CCN(c2nc(NCCCNc3ccnc4cc(Cl)ccc34)c3ccccc3n2)CC1 | 25.8% | -16% (active) | 57% | 16.5 | -26.7% (active) | 37% | -75.6% (active) | -69.3% (active) | -66.4% (active)
COc1cc2c(cc1-c1c(C)noc1C)ncc1nc(C3CCCC3)n([C@H](C)COC(F)F)c12 | 16.8% | 18.3% | 37.4% | 49.5 | 39.7% | 31.8% | 20.7% | 13.2% | 53.8%
COc1ccc(/C=C\c2cc(OC)c(OC)c(OC)c2)cc1OC(=O)c1cccc(Cn2cc(CCOC(=O)[C@H](N)Cc3cn(C)c4ccccc34)nn2)c1 | 12.4% | 8.6% (active) | 22.9% | 31.2 | 19.2% | 18.8% | 42.7% | 22.3% | 63.1%
Cn1nc(N)c2cc([C@@H]3Nc4ccc5[nH]ncc5c4[C@H]4C5CCC(C5)[C@@H]34)ccc21 (some centres not stated) | 17.9% | 11.6% | -17.9% (active) | 29.5 | 21.1% | 17.4% | 32.1% | 38.8% | 53.2%
N#Cc1nnn(-c2ccc(S(N)(=O)=O)cc2)c1NC(=O)CCl | 96% | 102% | 85.5% | 96.3 | 92.3% | 89.7% | 96.6% | 94.6% | 104%
O=C1C=C(O)C(=O)C(CC2=C(O)C(=O)C=C(O)C2=O)=C1O | 105% | 107% | 83.5% | 112 | 102% | 95.2% | 103% | 89.9% | 110%
CCc1nnc(CNc2ccc(Cl)cc2)o1 | 100% | 95.1% | 82.7% | 106 | 98.2% | 95.1% | 93.7% | 91.2% | 100%
O=C1/C(=C(/c2ccccc2)N2CCOCC2)Cc2ccccc21 | -25.9% (active) | 8.82% (active) | 50.3% | 78.1 | 9.15% (active) | 12.2% | 48.6% | -58.3% (active) | -28.9% (active)
CN1CCN(c2nc(NCCCNc3ccnc4cc(Cl)ccc34)c3ccccc3n2)CC1 | 52.7% | 6.44% (active) | 79.6% | 45.4 | 2% (active) | 43.4% | -65.7% (active) | -43.8% (active) | -48.5% (active)
O=C(Nc1ccc(Cl)cc1)c1cc2cc(F)ccc2cc1O | 13.1% | 72.5% | 18.7% | 21.3 | 5.79% (active) | 9.4% (active) | 10.9% | 17.8% | 12.1%
CSc1nc2c(c(=O)[nH]1)C1(C(=O)Nc3ccccc31)c1c(nc(SC)[nH]c1=O)N2 | 107% | 112% | 99.5% | 106 | 97.9% | 107% | 99.8% | 102% | 105%
CCOC(=O)c1c(C)oc2ncnc(N3CCN(C(=O)COc4ccc(SC)cc4)CC3)c12 | 95.8% | 95.3% | 83% | 97.9 | 87.5% | 82.2% | 86.8% | 90.5% | 110%
COc1ccc(-c2n[nH]nc2-c2csc3ccccc23)cc1OC | 16.4% | 8.59% (active) | 1.72% (active) | 30.4 | 22.1% | 27.8% | 27.7% | 24.2% | 50.2%
